Assay [1] deals with T1, Testis-specific serine/threonine-protein kinase 2 (Homo sapiens) (UniProt Q96PF2).
T1 sequence (whole entry): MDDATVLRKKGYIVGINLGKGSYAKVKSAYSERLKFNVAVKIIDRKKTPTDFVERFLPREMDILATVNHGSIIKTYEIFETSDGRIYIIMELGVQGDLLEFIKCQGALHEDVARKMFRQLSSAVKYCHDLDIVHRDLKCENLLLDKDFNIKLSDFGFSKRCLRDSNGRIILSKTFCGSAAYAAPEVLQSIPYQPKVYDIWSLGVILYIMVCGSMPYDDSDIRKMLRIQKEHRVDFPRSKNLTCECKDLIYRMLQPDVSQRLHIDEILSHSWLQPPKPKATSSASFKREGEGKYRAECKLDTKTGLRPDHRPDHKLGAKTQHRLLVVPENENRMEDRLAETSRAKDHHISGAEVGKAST
Conditions: at 1 µM.

For assay [2], the target named is T2, Serine/threonine-protein kinase Nek2 (Homo sapiens) (UniProt P51955).
T2 sequence (whole entry): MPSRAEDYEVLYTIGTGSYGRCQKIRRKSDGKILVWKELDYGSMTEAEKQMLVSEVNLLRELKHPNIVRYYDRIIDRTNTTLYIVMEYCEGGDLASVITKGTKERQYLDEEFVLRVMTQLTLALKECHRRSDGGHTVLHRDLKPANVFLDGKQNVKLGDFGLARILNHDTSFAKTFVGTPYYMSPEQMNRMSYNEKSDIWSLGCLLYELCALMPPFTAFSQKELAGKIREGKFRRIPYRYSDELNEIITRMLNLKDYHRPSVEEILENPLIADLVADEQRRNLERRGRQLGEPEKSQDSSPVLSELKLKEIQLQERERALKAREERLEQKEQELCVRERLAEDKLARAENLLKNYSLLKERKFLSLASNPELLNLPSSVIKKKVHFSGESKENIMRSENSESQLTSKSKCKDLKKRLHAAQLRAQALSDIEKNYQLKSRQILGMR
Conditions: at 1 µM.

Assay [3] concerns the target T2, Serine/threonine-protein kinase Nek2 (Homo sapiens). Conditions: at 10 µM.
In assay [4] the target is T3, Serine/threonine-protein kinase Nek3 (Homo sapiens) (UniProt P51956).
T3 sequence (whole entry): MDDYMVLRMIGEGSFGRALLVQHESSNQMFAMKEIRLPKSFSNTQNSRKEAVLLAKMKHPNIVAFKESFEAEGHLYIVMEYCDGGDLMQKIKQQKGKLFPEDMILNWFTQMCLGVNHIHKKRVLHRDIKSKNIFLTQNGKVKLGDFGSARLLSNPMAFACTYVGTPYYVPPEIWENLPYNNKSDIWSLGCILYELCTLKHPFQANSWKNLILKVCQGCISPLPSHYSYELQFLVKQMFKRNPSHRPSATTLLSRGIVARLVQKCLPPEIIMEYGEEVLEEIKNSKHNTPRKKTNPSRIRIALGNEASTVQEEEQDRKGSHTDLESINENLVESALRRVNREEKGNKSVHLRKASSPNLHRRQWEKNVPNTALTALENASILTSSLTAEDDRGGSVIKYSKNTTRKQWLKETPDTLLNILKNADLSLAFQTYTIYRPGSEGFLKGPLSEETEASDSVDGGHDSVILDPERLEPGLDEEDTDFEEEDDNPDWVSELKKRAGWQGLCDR
Conditions: at 1 µM.

In assay [5] the target is T3, Serine/threonine-protein kinase Nek3 (Homo sapiens). Conditions: at 10 µM.
The target in assay [6] is Serine/threonine-protein kinase tousled-like 2 (Homo sapiens) (UniProt Q86UE8). Conditions: at 1 µM.
Serine/threonine-protein kinase tousled-like 2 (Homo sapiens), sequence (Q86UE8 whole entry, looked up): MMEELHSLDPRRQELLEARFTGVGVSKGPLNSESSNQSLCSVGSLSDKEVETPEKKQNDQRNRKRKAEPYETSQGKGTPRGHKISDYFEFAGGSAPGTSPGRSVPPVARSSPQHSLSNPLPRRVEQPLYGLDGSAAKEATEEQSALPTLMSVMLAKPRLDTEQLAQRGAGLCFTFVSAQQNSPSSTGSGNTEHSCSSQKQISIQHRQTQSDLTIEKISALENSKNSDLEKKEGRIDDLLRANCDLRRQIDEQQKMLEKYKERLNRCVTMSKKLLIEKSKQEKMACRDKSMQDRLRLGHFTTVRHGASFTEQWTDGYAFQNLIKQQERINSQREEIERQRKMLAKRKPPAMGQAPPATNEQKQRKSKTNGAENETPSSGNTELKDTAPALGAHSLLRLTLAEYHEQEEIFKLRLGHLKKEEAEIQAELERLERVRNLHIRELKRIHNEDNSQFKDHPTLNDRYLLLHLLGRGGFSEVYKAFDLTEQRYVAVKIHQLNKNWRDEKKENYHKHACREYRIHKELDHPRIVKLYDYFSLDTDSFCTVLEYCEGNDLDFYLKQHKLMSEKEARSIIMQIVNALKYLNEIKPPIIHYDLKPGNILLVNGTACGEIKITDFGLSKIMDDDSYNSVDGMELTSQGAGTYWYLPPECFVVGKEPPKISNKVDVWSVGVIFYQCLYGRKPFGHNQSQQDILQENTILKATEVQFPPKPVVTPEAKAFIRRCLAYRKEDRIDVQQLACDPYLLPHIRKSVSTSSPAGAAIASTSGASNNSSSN
Assay [7] shares this target. To be noted: at 10 µM.
The target of assay [8] is T4, Testis-specific serine/threonine-protein kinase 1 (Homo sapiens) (UniProt Q9BXA7).
T4 sequence (whole entry): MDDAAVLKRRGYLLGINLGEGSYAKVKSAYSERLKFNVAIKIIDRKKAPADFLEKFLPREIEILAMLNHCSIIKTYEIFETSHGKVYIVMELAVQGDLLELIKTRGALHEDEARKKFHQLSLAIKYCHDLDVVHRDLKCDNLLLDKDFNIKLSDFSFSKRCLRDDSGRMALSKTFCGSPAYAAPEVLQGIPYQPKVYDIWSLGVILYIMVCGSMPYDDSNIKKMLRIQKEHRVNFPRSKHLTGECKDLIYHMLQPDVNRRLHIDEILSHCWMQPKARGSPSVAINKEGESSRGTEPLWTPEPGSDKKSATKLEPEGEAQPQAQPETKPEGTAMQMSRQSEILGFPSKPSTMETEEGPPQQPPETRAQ
Conditions: at 1 µM.

Assay [9] addresses T4, Testis-specific serine/threonine-protein kinase 1 (Homo sapiens). To be noted: at 10 µM.
In assay [10] the target is T1, Testis-specific serine/threonine-protein kinase 2 (Homo sapiens). Conditions: at 10 µM.
Assay [11] concerns the target T5, Tyrosine-protein kinase Tec (Homo sapiens) (UniProt P42680).
T5 sequence (whole entry): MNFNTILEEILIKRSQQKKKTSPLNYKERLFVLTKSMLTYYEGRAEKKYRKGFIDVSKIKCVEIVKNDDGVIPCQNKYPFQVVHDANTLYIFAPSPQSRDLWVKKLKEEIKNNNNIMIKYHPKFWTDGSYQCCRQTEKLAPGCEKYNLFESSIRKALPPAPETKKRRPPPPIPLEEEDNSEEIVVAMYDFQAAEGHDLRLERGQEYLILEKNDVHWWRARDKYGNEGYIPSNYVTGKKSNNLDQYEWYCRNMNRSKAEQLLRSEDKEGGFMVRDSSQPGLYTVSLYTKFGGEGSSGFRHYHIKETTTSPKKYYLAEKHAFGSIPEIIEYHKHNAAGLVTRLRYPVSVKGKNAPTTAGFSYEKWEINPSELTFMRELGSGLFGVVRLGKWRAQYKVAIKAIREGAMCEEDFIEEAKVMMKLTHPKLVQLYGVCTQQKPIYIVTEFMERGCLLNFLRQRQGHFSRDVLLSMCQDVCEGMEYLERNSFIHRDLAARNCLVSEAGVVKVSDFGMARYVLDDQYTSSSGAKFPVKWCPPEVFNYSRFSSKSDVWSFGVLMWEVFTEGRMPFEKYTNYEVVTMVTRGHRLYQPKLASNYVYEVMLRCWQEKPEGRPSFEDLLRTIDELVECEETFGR
Conditions: at 1 µM.

Assay [12] concerns the target T5, Tyrosine-protein kinase Tec (Homo sapiens). Conditions: at 10 µM.
Assay [13] concerns the target Angiopoietin-1 receptor (Homo sapiens) (UniProt Q02763). Conditions: at 1 µM.
For assay [14] the target is unchanged. To be noted: at 10 µM.
Assay [15] deals with BDNF/NT-3 growth factors receptor (Homo sapiens) (UniProt Q16620). Conditions: at 1 µM.
BDNF/NT-3 growth factors receptor (Homo sapiens), sequence (Q16620 32-822 limits assumed): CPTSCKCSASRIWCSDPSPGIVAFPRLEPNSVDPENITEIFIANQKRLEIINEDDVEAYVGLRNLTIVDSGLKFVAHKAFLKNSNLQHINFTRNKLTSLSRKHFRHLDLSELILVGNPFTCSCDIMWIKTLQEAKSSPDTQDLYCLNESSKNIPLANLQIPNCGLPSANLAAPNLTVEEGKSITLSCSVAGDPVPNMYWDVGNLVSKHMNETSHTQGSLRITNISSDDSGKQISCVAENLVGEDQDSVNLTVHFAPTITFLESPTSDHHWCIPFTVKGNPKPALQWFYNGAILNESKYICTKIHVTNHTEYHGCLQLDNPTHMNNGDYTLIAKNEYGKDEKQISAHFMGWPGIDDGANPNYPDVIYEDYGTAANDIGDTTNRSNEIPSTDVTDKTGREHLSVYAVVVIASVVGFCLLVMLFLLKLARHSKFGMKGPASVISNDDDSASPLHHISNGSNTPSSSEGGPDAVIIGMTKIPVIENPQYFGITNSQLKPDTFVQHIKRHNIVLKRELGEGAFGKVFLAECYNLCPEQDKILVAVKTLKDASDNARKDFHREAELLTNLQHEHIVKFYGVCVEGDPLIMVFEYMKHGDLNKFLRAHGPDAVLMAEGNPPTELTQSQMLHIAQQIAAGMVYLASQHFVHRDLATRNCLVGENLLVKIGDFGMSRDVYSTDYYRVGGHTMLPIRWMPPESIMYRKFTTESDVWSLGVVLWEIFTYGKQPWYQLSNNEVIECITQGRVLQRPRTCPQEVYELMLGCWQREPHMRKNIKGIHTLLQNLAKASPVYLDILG
Assay [16] shares this target. Conditions: at 10 µM.
For assay [17], the target named is T6, Tyrosine-protein kinase TXK (Homo sapiens) (UniProt P42681).
T6 sequence (whole entry): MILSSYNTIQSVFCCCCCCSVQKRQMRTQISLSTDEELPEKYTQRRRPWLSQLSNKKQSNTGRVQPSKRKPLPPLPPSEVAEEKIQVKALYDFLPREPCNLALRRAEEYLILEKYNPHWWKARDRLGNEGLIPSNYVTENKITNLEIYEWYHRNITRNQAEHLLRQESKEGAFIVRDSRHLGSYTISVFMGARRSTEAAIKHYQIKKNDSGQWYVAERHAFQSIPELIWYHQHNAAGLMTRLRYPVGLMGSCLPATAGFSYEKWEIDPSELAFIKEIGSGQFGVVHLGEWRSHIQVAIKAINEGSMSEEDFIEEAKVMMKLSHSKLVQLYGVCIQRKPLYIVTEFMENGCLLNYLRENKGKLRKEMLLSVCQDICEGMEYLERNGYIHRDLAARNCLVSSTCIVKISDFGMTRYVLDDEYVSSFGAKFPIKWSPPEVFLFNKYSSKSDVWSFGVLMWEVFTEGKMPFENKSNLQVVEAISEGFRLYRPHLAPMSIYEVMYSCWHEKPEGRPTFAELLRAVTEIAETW
To be noted: at 1 µM.

The target in assay [18] is T6, Tyrosine-protein kinase TXK (Homo sapiens). Conditions: at 10 µM.
For assay [19], the target named is High affinity nerve growth factor receptor (Homo sapiens) (UniProt P04629). To be noted: at 1 µM.
High affinity nerve growth factor receptor (Homo sapiens), sequence (P04629 33-796 limits assumed): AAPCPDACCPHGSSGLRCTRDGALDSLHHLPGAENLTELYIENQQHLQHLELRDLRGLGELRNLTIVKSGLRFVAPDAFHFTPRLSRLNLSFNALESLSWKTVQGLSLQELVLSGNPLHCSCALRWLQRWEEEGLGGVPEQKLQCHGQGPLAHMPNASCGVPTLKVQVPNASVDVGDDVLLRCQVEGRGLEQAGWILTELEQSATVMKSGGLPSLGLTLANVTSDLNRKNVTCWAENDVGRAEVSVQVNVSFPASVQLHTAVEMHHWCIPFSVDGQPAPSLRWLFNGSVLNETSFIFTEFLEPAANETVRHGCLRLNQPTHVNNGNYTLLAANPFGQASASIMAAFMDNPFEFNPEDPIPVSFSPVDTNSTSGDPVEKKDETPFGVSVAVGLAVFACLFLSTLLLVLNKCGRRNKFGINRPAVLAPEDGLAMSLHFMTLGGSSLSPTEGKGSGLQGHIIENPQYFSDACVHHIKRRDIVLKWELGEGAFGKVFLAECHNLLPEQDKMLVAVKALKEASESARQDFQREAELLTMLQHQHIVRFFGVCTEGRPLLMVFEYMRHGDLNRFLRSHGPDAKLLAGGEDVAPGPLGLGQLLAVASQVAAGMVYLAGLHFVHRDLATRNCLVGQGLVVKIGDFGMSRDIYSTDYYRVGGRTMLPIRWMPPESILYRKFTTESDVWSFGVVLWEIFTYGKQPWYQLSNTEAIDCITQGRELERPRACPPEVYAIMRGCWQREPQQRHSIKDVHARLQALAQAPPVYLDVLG
For assay [20] the target is unchanged. To be noted: at 10 µM.

This is an account of results in ChEMBL document CHEMBL2218924, “A broad activity screen in support of a chemogenomic map for kinase signalling research and drug discovery” (Biochem J, 2013).

Angiopoietin-1 receptor (Homo sapiens), sequence (Q02763 whole entry): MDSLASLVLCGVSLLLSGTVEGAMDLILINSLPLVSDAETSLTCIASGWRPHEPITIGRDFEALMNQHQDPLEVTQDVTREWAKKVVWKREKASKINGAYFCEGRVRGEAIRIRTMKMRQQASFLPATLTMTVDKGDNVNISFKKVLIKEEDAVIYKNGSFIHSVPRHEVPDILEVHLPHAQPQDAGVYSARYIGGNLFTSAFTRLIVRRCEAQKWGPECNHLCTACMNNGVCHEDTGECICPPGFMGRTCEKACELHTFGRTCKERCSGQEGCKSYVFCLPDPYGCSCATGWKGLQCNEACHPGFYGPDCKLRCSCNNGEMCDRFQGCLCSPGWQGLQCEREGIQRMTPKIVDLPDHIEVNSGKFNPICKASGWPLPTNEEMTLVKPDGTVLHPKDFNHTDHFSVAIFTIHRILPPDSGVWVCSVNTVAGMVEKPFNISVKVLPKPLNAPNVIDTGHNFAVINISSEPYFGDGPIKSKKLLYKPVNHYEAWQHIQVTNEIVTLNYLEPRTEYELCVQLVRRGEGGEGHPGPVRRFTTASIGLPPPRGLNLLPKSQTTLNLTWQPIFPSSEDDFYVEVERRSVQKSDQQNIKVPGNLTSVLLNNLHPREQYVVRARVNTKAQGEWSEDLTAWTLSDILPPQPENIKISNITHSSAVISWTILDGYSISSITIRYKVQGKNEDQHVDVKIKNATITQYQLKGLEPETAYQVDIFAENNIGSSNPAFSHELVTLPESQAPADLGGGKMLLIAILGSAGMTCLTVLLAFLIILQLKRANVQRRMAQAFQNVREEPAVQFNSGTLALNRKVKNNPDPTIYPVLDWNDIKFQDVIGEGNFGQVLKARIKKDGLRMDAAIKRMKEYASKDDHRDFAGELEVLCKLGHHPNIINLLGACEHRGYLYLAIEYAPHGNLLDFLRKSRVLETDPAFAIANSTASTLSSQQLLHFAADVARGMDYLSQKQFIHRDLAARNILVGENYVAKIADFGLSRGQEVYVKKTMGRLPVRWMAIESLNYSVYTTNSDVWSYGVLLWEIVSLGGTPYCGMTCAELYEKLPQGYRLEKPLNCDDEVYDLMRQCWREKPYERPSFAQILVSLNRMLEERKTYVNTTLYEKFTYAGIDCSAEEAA

The term residual activity denotes the signal under treatment as a percentage of the control signal. Turning to `CCC(=O)Nc1ccc2ncnc(Nc3cccc(Br)c3)c2c1`, the residual activity in assay [1] stood at 95%.

`COC(=O)[C@@]1(O)C[C@H]2O[C@]1(C)n1c3ccccc3c3c4c(c5c6ccccc6n2c5c31)C(=O)NC4`: the residual activity in [2] came out at 75%; in assay [3] it was 29%; in [4] it was 65%; in assay [5] it was 53%; in [6], 1%; in [7] it was 0%. Further, the residual activity in assay [8] was -1%; in assay [9], 0%; in [1], 8%; in assay [10], 0%; in assay [11] it was 3%; in assay [12], 2%. For the same compound, the residual activity in assay [13] was 20%; in assay [14], 3%; in [15] it was 0%; in assay [16] it was 0%; in assay [17] it was 35%; in assay [18], 5%.

Turning to `CC(C)(C)c1cc(C=C(C#N)C#N)cc(Br)c1O`, the residual activity stood at 101% in assay [3]; 115% in assay [4]; 109% in [5]; 112% in assay [6]; 98% in [7]; 105% in [8]. Also, the residual activity in assay [9] is 101%; in assay [1] it was 113%; in assay [12], 103%; in [13] it was 114%; in assay [14], 101%; in assay [15], 117%. Moreover, the values for the residual activity in assay [16], in assay [17] and in [18] were 134%, 112% and 104%, respectively.

Consider `CN(C)CCCn1cc(C2=C(c3c[nH]c4ccccc34)C(=O)NC2=O)c2ccccc21`, for which the residual activity in assay [1] was determined as 103%.

As to `N/C(=N\[N+](=O)[O-])N/N=C\c1ccc(-c2cccc([N+](=O)[O-])c2)o1`, the residual activity in assay [4] amounted to 74%; in [5], 93%; in assay [6], 95%; in assay [7], 90%; in assay [1], 91%; in [10], 80%. The residual activity in assay [13] was 90%; in [14], 92%; in [19], 91%; in [20] it was 91%; in assay [18] it was 80%.

For the compound `CN[C@@H]1C[C@H]2O[C@@](C)([C@@H]1OC)n1c3ccccc3c3c4c(c5c6ccccc6n2c5c31)C(=O)NC4`, the residual activity was 105% in assay [4]; 67% in assay [5]; 1% in assay [6]; 1% in assay [7]; 29% in assay [15]; -12% in assay [16].

For the compound `CCc1nc(-c2ccc(OC)cc2)[nH]c1-c1ccncc1`, the residual activity was 112% in assay [2]; 105% in assay [3]; 106% in assay [5]; 107% in assay [6]; 100% in assay [7]; 113% in assay [8]. In addition, the residual activity was 102% in assay [11]; 75% in [12]; 111% in [13]; 106% in [14]; 113% in assay [15]; 107% in [16]. Moreover, the residual activity in assay [17] came out at 100%.

On to `COc1ccc(OC)c2c(=S)c3ccccc3[nH]c12`, for which the residual activity in assay [1] came to 106%.

As to `COc1ccc2c(c[n+](C)c3c4cc5c(cc4ccc23)OCO5)c1OC`, the residual activity in [2] amounted to 76%; in assay [3], 68%; in assay [4] it was 110%; in assay [5] it was 60%; in [6], 95%; in assay [7], 92%. Besides, the residual activity in assay [11] was 86%; in assay [12] it was 66%; in assay [13], 12%; in [14], 3%; in [16], 81%; in assay [17] it was 94%. Further, the residual activity in [18] is 59%.

For `COc1ccc2c(c1)/C(=C/c1cnc[nH]1)C(=O)N2`, the residual activity in assay [6] was found to be 63%; in assay [7] it was 11%; in [12], 70%; in assay [14] it was 71%; in assay [19] it was 3%; in assay [20], 0%. For the same compound, the residual activity in assay [17] stood at 77%; in assay [18], 46%.

Turning to `CC(C)[C@H](CO)Nc1nc(Nc2cc(N)cc(Cl)c2)c2ncn(C(C)C)c2n1`, in assay [1], the residual activity is 91%.
